Compound activity as filed in PubChem.
FBW7 act: FBW7 E3 ligase activators, primary screen, biochemical, AlphaScreen, human. AID 1259310, 2017. F-box/WD repeat-containing protein 7 (Homo sapiens), Q969H0. AlphaScreen FBW7–phospho-cyclin E peptide binding, activator screen. 650,000 compounds, 0.13% hits. normalized activity (activation), % at 26.1 µM; in the data active means normalized activity above about 1.9%;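 further: purified mutant Fbw7 with reduced substrate affinity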
MITF primary: MITF inhibitors, primary screen, biochemical, AlphaScreen, human; Microphthalmia-associated transcription factor (Homo sapiens), O75030; AlphaScreen MITF homodimerization, bead proximity signal; inhibition, % at 2.6 µM; 650,000 compounds, 0.91% hits; AID 1259374, 2018; in the data active means inhibition above about 50%;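 further: 0% = vehicle wells with protein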
TEAD-YAP inh: TEAD-YAP interaction inhibition, primary screen, TEAD-YAP interaction inhibitor project, luminescence, HEK-TIYL cells. TEAD-Gal4/YAP UAS-luciferase luminescence. 640,000 compounds, 1.4% hits. inhibition, % at 9.12 µM; in the data active means inhibition above about 32%;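 further: 0% = median of test compound wells and 100% = reference inhibitor wells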
GPR151 activ: activators of human GPR151, primary screen, cell-based, PathHunter beta-arrestin, luminescence; G-protein coupled receptor 151 (Homo sapiens), Q8TDV0; PathHunter beta-arrestin GPR151 cells; activation, % at 11.2 µM; 650,000 compounds, 1% hits; AID 1508602, 2020; in the data active means activation above about 4.9%;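 further: 0% = median of compound wells and 100% = cells with positive control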
Target sequence (Q8TDV0 whole entry, looked up): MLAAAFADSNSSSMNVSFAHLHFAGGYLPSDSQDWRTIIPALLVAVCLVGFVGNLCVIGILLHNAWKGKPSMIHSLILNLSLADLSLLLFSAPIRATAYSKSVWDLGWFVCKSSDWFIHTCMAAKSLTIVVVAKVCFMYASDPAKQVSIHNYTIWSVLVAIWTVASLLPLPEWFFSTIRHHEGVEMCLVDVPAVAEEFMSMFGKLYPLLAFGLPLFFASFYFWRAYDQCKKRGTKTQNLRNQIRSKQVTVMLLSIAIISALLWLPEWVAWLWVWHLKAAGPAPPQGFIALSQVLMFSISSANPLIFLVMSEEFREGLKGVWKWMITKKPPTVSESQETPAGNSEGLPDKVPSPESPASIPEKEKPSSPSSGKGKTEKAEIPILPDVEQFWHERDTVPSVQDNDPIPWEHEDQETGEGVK
MITF confirm: MITF inhibitors, retest of hits, confirmation, biochemical, AlphaScreen, triplicate; shares compounds with MITF primary; AlphaScreen MITF homodimerization, biotin/His-MITF beads; inhibition, % at 2.6 µM; 4,700 compounds, 16% hits; AID 1259372, 2018;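 active means inhibition above a cutoff derived from the DMSO control wells, cut at about 28% in these data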;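 further: 0% = MITF dimer wells with DMSO only; inhibitors lower the bead chemiluminescence by keeping MITF from dimerizing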
AlphaScreen DR: AlphaScreen optical interference compounds, dose response, counter-screen, biochemical, HTS; shares compounds with MITF primary; AlphaScreen optical interference counterscreen, cell-free; IC50, µM; 480 compounds, 6% hits; AID 1259373, 2018; call rule not given here
AlphaScreen intf2: AlphaScreen optical interference compounds, counter-screen for MITF inhibitor project, biochemical, triplicate; shares compounds with MITF primary; LysRS AlphaScreen counterscreen, signal interference; inhibition, % at 2.6 µM; 4,700 compounds, 7.6% hits;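 active means inhibition above a cutoff derived from the DMSO control wells, cut at about 30% in these data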
* marks the source's active call; other numbers are inactive results; x = not tested or not shown. An excerpt weighted towards active compounds, which were near 3.4% of everything screened.

SMILES | FBW7 act | MITF primary | TEAD-YAP inh | GPR151 activ | MITF confirm | AlphaScreen intf2 | others
O=C(CN1CCC(Cn2cnc3ccccc32)CC1)N1CCC(Cc2ccccc2)CC1 | 0 | 74* | 61* | -1 | 8 | 10
COc1cc(OC)c(OC)cc1CN1CCN(C2CCN(Cc3ccccc3)CC2)CC1 | 0 | 59* | -2 | -2 | 2 | 1
Cc1ccc2nc(-c3ccc(NC(=O)CNCC(C)(C)CN(C)C)cc3)sc2c1 | 0 | 52* | 2 | -1 | -2 | 8
COC(=O)CCNCC(c1ccco1)N1CCCCC1 (stereo not drawn) | 0 | 54* | 1 | 0 | -2 | 1
C/C(=C\CO)CC[C@H](C)CCC[C@H](C)CCCC(C)C | 0 | 105* | -24 | 2 | 0 | -3
COc1cc(/C=N/N=C2\NC(=O)C(CC(=O)O)S2)ccc1OCc1ccc(C)cc1 (stereo not drawn) | 0 | 66* | -40 | -1 | 45* | 4 | AlphaScreen DR=>6.5
C=CCc1cccc(/C=N/NC(=O)COc2ccc(I)cc2)c1O | 0 | -11 | 3 | 0 | x | x
CN(C)[C@@H]1C(=O)C(C(=O)NCN2CCCC2)=C(O)[C@@]2(O)C(=O)C3=C(O)c4c(O)cccc4[C@@](C)(O)C3CC12 (stereo partly drawn) | 0 | 72* | -3 | 1 | 78* | 8 | AlphaScreen DR=>6.5
COc1ccc2c(CC(=O)OC(C)C(N)=O)coc2c1 (stereo not drawn) | 0 | 11 | 7 | 0 | x | x
COc1ccc(CN(C)CCc2ccccn2)c(OC)c1 | 0 | 77* | 2 | -1 | 4 | 3
CC1=NN(c2cccc(C(=O)O)c2)C(=O)C1 | 0 | 60* | -2 | 0 | 14 | 25
Cc1cnc(Nc2ccc(-n3ccnc3)cc2)nc1N | 0 | 6 | -4 | 0 | x | x
Cc1nn(C2CCS(=O)(=O)C2)c(Cl)c1CNCCCOC(C)C (stereo not drawn) | 0 | 51* | 1 | -2 | 6 | 10
CCOC(=O)c1cnc2ccc(OC)cc2c1Nc1ccccc1C | 0 | 3 | -5 | 0 | x | x
Nc1ccc(-n2ncnc2-c2cccc(-n3ncc4cc(Nc5ccccc5F)ccc43)c2)cc1 | 0 | 3 | -11 | 1 | x | x
O=[N+]([O-])c1ccc(S(=O)(=O)N2CCN(C3CCCC3)CC2)cc1 | 0 | 53* | 3 | 0 | -6 | -4
CCN(CC)C(=O)C1CCCN(Cc2cccc(F)c2)C1 (stereo not drawn) | 0 | 58* | 2 | -1 | -1 | 0
CCCCOc1ccc(-c2nn(-c3ccccc3)cc2/C=c2\sc3nc(-c4cccs4)nn3c2=O)cc1 | 0 | -4 | 13 | 2 | x | x
COc1ccccc1Nc1nc(Cl)cc(N)c1[N+](=O)[O-] | 0 | 15 | -2 | 3 | x | x
CC(NCCCN(C)C)C(=O)NCc1ccco1 (stereo not drawn) | 0 | 57* | -12 | 1 | 7 | 9
COc1ccc(/C=C/C(=O)Nc2nc3ccccc3n2C)cc1 | 0 | 17 | -17 | -1 | x | x
NC(=O)c1ccccc1Nc1cc(Oc2ccc(N3CCNCC3)cc2)ncc1C(F)(F)F | 1 | -13 | 3 | -2 | x | x
C=CCOc1ccc(Br)cc1C1C(C(=O)OC)=C(N)OC2=C1C(=O)CCC2 (stereo not drawn) | 1 | 5 | -2 | 1 | x | x
O=C(CNCCc1ccc(Cl)cc1)Nc1ccc(C(=O)N2CCCCC2)cc1 | 0 | 58* | 6 | 0 | 9 | 21
COc1ccc(CN2CCN(Cc3ccccc3[N+](=O)[O-])CC2)cc1OC | 0 | 67* | -5 | 0 | -3 | -6
SMILES | FBW7 act | MITF primary | TEAD-YAP inh | GPR151 activ | MITF confirm | AlphaScreen intf2 | others
Nc1n[nH]c(CC(=O)N(Cc2ccco2)C2(C(=O)Nc3ccccc3)CCCCC2)n1 | 0 | 66* | -6 | -1 | 96* | 101*
COCCCNC(=O)Cc1cn(C)c2ccccc12 | 0 | -8 | -5 | 0 | x | x
CC(=O)NC(Cc1ccccc1)C(=O)NC1CCN(C(=O)c2cccs2)CC1 (stereo not drawn) | 0 | 14 | 7 | 1 | x | x
O=C(c1ccco1)N1CCN(Cc2cccnc2)CC1 | 0 | 66* | 7 | -1 | 3 | -1
COc1ccc(-c2nnc(N)o2)cc1OC | 0 | 3 | 3 | 0 | x | x
COc1ccccc1/C=C/CN1CCN(CCOCCO)CC1 | 0 | 54* | 18 | 1 | -2 | -4
CN1C(=O)[C@H]2CN(C(=O)NCc3ccccc3)CCN2C(=O)[C@@H]1Cc1ccccc1 | 1 | 80* | 3 | 0 | 68* | -3 | AlphaScreen DR=>6.5
COc1cc(CN2CCN(Cc3ccccc3Cl)CC2)cc(OC)c1 | 0 | 69* | 2 | 1 | 5 | -2
Cc1ccc(C(C)(C)C)c(OCCOCCN(C)C)c1 | 0 | 68* | 0 | -1 | -3 | -8
COc1ccc(C(=O)Nc2sc(C)c(C)c2C#N)cc1[N+](=O)[O-] | 0 | 74* | 6 | -1 | -6 | -6
COc1ccc(OC)c(S(=O)(=O)c2ccc(C)cc2)c1 | 0 | 1 | 2 | 1 | x | x
COc1cccc(CN2CCc3ccccc3C2)c1 | 0 | 25 | 0 | 1 | x | x
Cc1cnc(CNc2cc(-c3ccccn3)nc(-c3ccccn3)n2)nc1 | -1 | 110* | 16 | 1 | 115* | 100*
CCOC(=O)C1CCCN(C(=O)COc2ccc3c(-c4ccccc4)cc(=O)oc3c2)C1 (stereo not drawn) | 0 | -5 | 9 | 0 | x | x
CCc1nc2c(sc3cccc(F)c32)c(=O)n1CC(=O)NCc1ccc(Cl)cc1 | 0 | 55* | -4 | -1 | -5 | -5
COc1c(O)cc(O)cc1O | 0 | 72* | -14 | -2 | 60* | -1 | AlphaScreen DR=>6.5
Nc1ccc(C(=O)OCC(=O)NCc2ccco2)cc1[N+](=O)[O-] | 0 | 4 | -14 | -1 | x | x
COc1ccc(N(CC(=O)NC2CCCCC2)S(=O)(=O)c2c(C)noc2C)cc1 | 0 | 2 | -10 | 2 | x | x
COc1ccc(CN(C)CCc2ccccn2)cc1OCc1ccccc1 | 0 | 62* | -14 | 2 | 4 | 23
CCOC(=O)c1c(NC(=O)Nc2ccc(C)cc2)sc2c1CCN(C(=O)OCC)C2 | 0 | -9 | 7 | 0 | x | x
